Experimental data reported in PubChem BioAssay (NCI).
About 83,000 compounds went through this panel and 20% of them were active in at least one assay; those are over-represented in the sample as a whole.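 Step 1: grow cells in 96-well plates. Step 2: add test compound at a single concentration. Step 3: incubate 48 h. Step 4: record percent growth.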 Unmarked numbers belong to inactive results. The source made the active and inactive calls. Rule for the calls: active = growth percent below 10; inactive = the rest.

Experiments:
Test in all cases: NCI-60 one-dose screen, 48 h (100 = growth as untreated, 0 = no growth, -100 = all killed)
Conditions in all cases: 10 µM
[1] = test system: SR leukemia
[2] = test system: RPMI-8226 leukemia
[3] = test system: OVCAR-8 ovarian
[4] = test system: OVCAR-5 ovarian
[5] = test system: OVCAR-4 ovarian
[6] = test system: SK-OV-3 ovarian
[7] = test system: IGROV1 ovarian
[8] = test system: OVCAR-3 ovarian
[9] = test system: HS 578T breast
[10] = test system: NCI/ADR-RES ovarian
[11] = test system: T-47D breast
[12] = test system: BT-549 breast
[13] = test system: MDA-MB-435 melanoma
[14] = test system: SW-620 colon
[15] = test system: MCF7 breast
[16] = test system: HCT-116 colon
[17] = test system: HCC-2998 colon
[18] = test system: KM12 colon

COc1ccc(-c2nnc(SCC(=O)Nc3ccc(C(=O)/C=C/c4ccccc4)cc3)n2-c2ccccc2)cc1OC
growth [1]: 57.5%
growth [2]: 23.4%
growth [3]: 51.3%
growth [4]: 104%
growth [5]: 62.5%
growth [6]: 101%
growth [7]: 87.4%
growth [8]: 88.8%
growth [9]: 83.1%
growth [10]: 88.3%
growth [11]: 72.9%
growth [12]: 92.8%
growth [13]: 86.1%
growth [14]: 66.4%
growth [15]: 36.4%
growth [16]: 17%
growth [17]: 110%
growth [18]: 91.7%

COc1ccc(Nc2cnc3cc(NS(=O)(=O)c4ccc(C)cc4)ccc3n2)cc1
growth [1]: 30%
growth [2]: 106%
growth [3]: 82.1%
growth [4]: 95.9%
growth [5]: 86.5%
growth [6]: 88%
growth [7]: 65.5%
growth [8]: 79.8%
growth [9]: 82.7%
growth [10]: 73.1%
growth [11]: 94.4%
growth [12]: 98.1%
growth [13]: 4.57% (active)
growth [14]: 59.9%
growth [15]: 61.6%
growth [16]: 79.6%
growth [17]: 93.6%
growth [18]: 71.3%

Cc1ccc(S(=O)(=O)N/N=C2\CCCc3ccccc32)cc1
growth [1]: 110%
growth [2]: 94.3%
growth [3]: 95.2%
growth [4]: 90%
growth [5]: 95.8%
growth [6]: 111%
growth [7]: 113%
growth [8]: 113%
growth [9]: 95%
growth [10]: 96.7%
growth [11]: 94%
growth [12]: 115%
growth [13]: 101%
growth [14]: 101%
growth [15]: 92.1%
growth [16]: 114%
growth [17]: 108%
growth [18]: 111%

CCOc1ccccc1/C=N\N=C\c1ccccc1O
growth [1]: 80.6%
growth [2]: 100%
growth [3]: 107%
growth [4]: 120%
growth [5]: 112%
growth [6]: 95.7%
growth [7]: 95.8%
growth [8]: 88.9%
growth [9]: 110%
growth [10]: 99.9%
growth [11]: 78.5%
growth [12]: 84.2%
growth [13]: 107%
growth [14]: 105%
growth [15]: 84.2%
growth [16]: 98.8%
growth [17]: 102%
growth [18]: 95.3%

OCC1OC(n2cnc3c(NCc4ccco4)ncnc32)C(O)C1O (stereo unspecified)
growth [1]: 5.19% (active)
growth [2]: 50.8%
growth [3]: 0.871% (active)
growth [4]: 28.8%
growth [5]: 23%
growth [6]: -2.77% (active)
growth [7]: -3.86% (active)
growth [8]: -41.7% (active)
growth [9]: 11.5%
growth [10]: 12.7%
growth [11]: 8.92% (active)
growth [12]: -23% (active)
growth [13]: 17.2%
growth [14]: 18.8%
growth [15]: -13.1% (active)
growth [16]: 1.81% (active)
growth [17]: 23.7%
growth [18]: 62.8%

C=CCn1c(SCC(=O)Nc2ccc(C(=O)/C=C/c3cc(OC)c(OC)c(OC)c3)cc2)nnc1-c1cc(-c2ccc(Cl)cc2)nc2ccccc12
growth [1]: 62%
growth [2]: -16.3% (active)
growth [3]: 52.1%
growth [4]: 97.6%
growth [5]: 87.9%
growth [6]: 87.1%
growth [7]: 88.4%
growth [8]: 97.3%
growth [9]: 83.7%
growth [10]: 75.6%
growth [11]: 78.4%
growth [12]: 75%
growth [13]: 92.9%
growth [14]: 90.7%
growth [15]: 38.6%
growth [16]: 50%
growth [17]: 103%
growth [18]: 85.8%

O=C(NCCNC(=O)c1ccc(F)cc1)Nc1ccc(-n2cc(-c3ccncc3)c(-c3ccc(Cl)c(O)c3)n2)cc1
growth [1]: -0.62% (active)
growth [2]: -35.6% (active)
growth [3]: 4.62% (active)
growth [4]: 27.8%
growth [5]: 37.1%
growth [6]: -8.18% (active)
growth [7]: 20.4%
growth [8]: 3.59% (active)
growth [9]: 16.6%
growth [10]: 77.4%
growth [11]: 30.1%
growth [12]: -24.5% (active)
growth [13]: -5.7% (active)
growth [14]: 15.1%
growth [15]: 3.7% (active)
growth [16]: -24.2% (active)
growth [17]: -28.4% (active)
growth [18]: 0.713% (active)

NS(=O)(=O)Oc1ccc2c(ccn2C(=O)C23CC4CC(CC(C4)C2)C3)c1
growth [1]: 111%
growth [2]: 110%
growth [3]: 105%
growth [4]: 105%
growth [5]: 104%
growth [6]: 121%
growth [7]: 110%
growth [8]: 117%
growth [9]: 109%
growth [10]: 95.5%
growth [11]: 112%
growth [12]: 105%
growth [13]: 106%
growth [14]: 103%
growth [15]: 120%
growth [16]: 102%
growth [17]: 101%
growth [18]: 107%

CCc1ccc(-c2ccc(-n3nc(C)c4c(N)nc(Cc5ccccc5)nc43)cc2)cc1
growth [1]: 21.2%
growth [2]: 86%
growth [3]: 32.3%
growth [4]: 73.5%
growth [5]: 63.9%
growth [6]: 62.8%
growth [7]: 68%
growth [8]: 80%
growth [9]: 57.6%
growth [10]: 38.4%
growth [11]: 49.7%
growth [12]: 72%
growth [13]: 82.7%
growth [14]: 77.8%
growth [15]: 58.1%
growth [16]: 59.1%
growth [17]: 23.7%
growth [18]: 53.5%

O=C(NCCCNS(=O)(=O)c1ccc(Cl)cc1)Nc1ccc(-n2cc(-c3ccncc3)c(-c3ccc(Cl)c(O)c3)n2)cc1
growth [1]: 17%
growth [2]: 18.7%
growth [3]: 36%
growth [4]: 70.8%
growth [5]: 44.2%
growth [6]: 68.8%
growth [7]: 62%
growth [8]: 50%
growth [9]: 40.9%
growth [10]: 76.8%
growth [11]: 22.2%
growth [12]: 26.6%
growth [13]: 28.4%
growth [14]: 50.3%
growth [15]: 13.8%
growth [16]: 16.2%
growth [17]: 57.9%
growth [18]: 28.6%

CS(=O)(=O)c1nccc(-c2c(-c3cccc(OCc4ccc(F)cc4)c3)nc3sccn23)n1
growth [1]: 38.6%
growth [2]: 71.7%
growth [3]: 86.3%
growth [4]: 102%
growth [5]: 65.1%
growth [6]: 60.7%
growth [7]: 49.7%
growth [8]: 88.3%
growth [9]: 73.4%
growth [10]: 89.4%
growth [11]: 71.6%
growth [12]: 41.7%
growth [13]: 81.3%
growth [14]: 48.4%
growth [15]: 69.5%
growth [16]: 46.4%
growth [17]: -16.3% (active)
growth [18]: 38.9%

O=C(CCl)Nc1ccc(Cc2ccc(NC(=O)CCl)cc2)cc1
growth [1]: 5.61% (active)
growth [2]: -32.9% (active)
growth [3]: 0.481% (active)
growth [4]: 9.56% (active)
growth [5]: 27%
growth [6]: 61.7%
growth [7]: -45.9% (active)
growth [8]: -32.8% (active)
growth [9]: 35.7%
growth [10]: 2.83% (active)
growth [11]: 14.7%
growth [12]: -23.5% (active)
growth [13]: 0.989% (active)
growth [14]: -21.8% (active)
growth [15]: 1.46% (active)
growth [16]: -56.8% (active)
growth [17]: -14.9% (active)
growth [18]: 0.445% (active)

CNC(=O)c1cc(Oc2ccc3c(c2)sc2nc(-c4ccc(N)cc4)cn23)ccn1
growth [1]: 28.3%
growth [2]: 40.5%
growth [3]: 10.9%
growth [4]: 64.2%
growth [5]: 59.7%
growth [6]: 21.2%
growth [7]: 31.6%
growth [8]: 1.42% (active)
growth [9]: 54.9%
growth [10]: 11.2%
growth [11]: 36.1%
growth [12]: 5.56% (active)
growth [13]: 13%
growth [14]: 34.8%
growth [15]: 20.2%
growth [16]: 6.01% (active)
growth [17]: 20.9%
growth [18]: 20.7%

COc1ccc(-c2n[nH]nc2-c2cc(OC)c(OC)c(OC)c2)cc1
growth [1]: 7.33% (active)
growth [2]: 4.71% (active)
growth [3]: 21.8%
growth [4]: 43.3%
growth [5]: 35.4%
growth [6]: 48.6%
growth [7]: 4.66% (active)
growth [8]: -33.3% (active)
growth [9]: 12.2%
growth [10]: -28.8% (active)
growth [11]: 21.9%
growth [12]: 13.6%
growth [13]: 4.87% (active)
growth [14]: 19.7%
growth [15]: 19.7%
growth [16]: 6.27% (active)
growth [17]: 14.2%
growth [18]: 0.0603% (active)

CN(C)CCOc1cccc(-c2nc3sccn3c2-c2ccnc(S(C)(=O)=O)n2)c1
growth [1]: 102%
growth [2]: 94.7%
growth [3]: 100%
growth [4]: 97.3%
growth [5]: 75.8%
growth [6]: 96.5%
growth [7]: 94.3%
growth [8]: 93.6%
growth [9]: 86.4%
growth [10]: 101%
growth [11]: 74.7%
growth [12]: 104%
growth [13]: 96.8%
growth [14]: 91.7%
growth [15]: 88.3%
growth [16]: 92.6%
growth [17]: 106%
growth [18]: 102%

COc1cc(-c2csc(NC(=O)Nc3ccc(Cl)c(C(F)(F)F)c3)n2)cc(OC)c1OC
growth [1]: 0.909% (active)
growth [2]: -7.41% (active)
growth [3]: 4.2% (active)
growth [4]: 18.4%
growth [5]: -1.69% (active)
growth [6]: 2.04% (active)
growth [7]: 25.2%
growth [8]: -19% (active)
growth [9]: 16.8%
growth [10]: -8.03% (active)
growth [11]: -9.38% (active)
growth [12]: -13% (active)
growth [13]: -7.7% (active)
growth [14]: 18.1%
growth [15]: -9.68% (active)
growth [16]: -19.6% (active)
growth [17]: 21.4%
growth [18]: 9.25% (active)

O=C(/C=C/c1cccc(B(O)O)c1)c1cccc(B(O)O)c1
growth [1]: 3.2% (active)
growth [2]: 48.2%
growth [3]: -12.2% (active)
growth [4]: -12% (active)
growth [5]: 53.9%
growth [6]: 3.23% (active)
growth [7]: 26.7%
growth [8]: -28.2% (active)
growth [9]: 16.9%
growth [10]: 8.08% (active)
growth [11]: 11.1%
growth [12]: -91% (active)
growth [13]: 0.799% (active)
growth [14]: -41.3% (active)
growth [15]: 0.092% (active)
growth [16]: -88.3% (active)
growth [17]: -86.4% (active)
growth [18]: -64.4% (active)
